Source: PubChem BioAssay
Shown are actives, neighbours in structure and some others; about 3.4% of the full set was active somewhere.
NPSR antag: neuropeptide S receptor (human) antagonism, cAMP; Q6W5P4; CHO-NPSR cells, cAMP TR-FRET, antagonist mode; Potency, µM (series often up to 38.3 µM), for inactives: at the top dose activity change, negative = inhibition, most hits filed as inhibitors; 220,000 compounds, 1% hits; also: potency is read from the fitted curve at half-maximal effect; % is scaled to controls: 0 for no effect and ±100 for the full control effect; nearly all actives have a fitted effect of over 50% in size
Target sequence (Q6W5P4 whole entry, looked up): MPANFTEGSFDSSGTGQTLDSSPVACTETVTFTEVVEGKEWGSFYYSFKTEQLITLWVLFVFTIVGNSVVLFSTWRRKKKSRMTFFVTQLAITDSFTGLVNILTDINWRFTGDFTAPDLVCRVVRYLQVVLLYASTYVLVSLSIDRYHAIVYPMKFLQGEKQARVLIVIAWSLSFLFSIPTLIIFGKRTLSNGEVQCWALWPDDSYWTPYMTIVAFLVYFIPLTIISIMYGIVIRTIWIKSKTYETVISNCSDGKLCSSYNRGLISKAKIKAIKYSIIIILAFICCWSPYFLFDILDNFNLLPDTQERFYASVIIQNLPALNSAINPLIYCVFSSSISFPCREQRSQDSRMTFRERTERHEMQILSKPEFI
HTT aggregate: mutant huntingtin aggregation inhibition; PC12 HttQ103-GFP aggregates, Acumen cytometry, 40 h; Potency, µM (doses to about 46.1 µM), without a hit: at the top dose activity change, negative = inhibition, actives largely listed as inhibitors; 220,000 compounds, 1.1% hits; AID 1688; also: potency is read from the fitted curve at half-maximal effect; % is scaled to controls: 0 for no effect and ±100 for the full control effect; nearly all actives have a fitted effect of over 60% in size
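Aggregate formation scored by laser-scanning cytometer (488 excitation, 500–530 emission) in lysed PC12 cells expressing Q103-GFP after 100 nM tebufenozide induction; library tested in dose series, with ATPLite reagent added in the multiplex.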
HTT cytoprotect: Huntington cell model cytoprotection by ATP luminescence. 230,000 compounds, 0.14% hits. PC12 HTT-Q103 induced, cytoprotection, ATP luminescence, 40 h. Potency, µM (series often up to 56.4 µM), inactives show cytoprotection (ATP increase), usual class: activators. AID 1471; also: potency is read from the fitted curve at half-maximal effect; % of control where 0% means no effect; nearly all actives have a fitted effect of over 45% in size
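PC12 cells stably carrying ecdysone-inducible Htt exon 1 (Q103)–GFP were induced with 100 nM tebufenozide (final) alongside library compounds in a dose series. Cytoprotection was scored as retained ATP by ATPlite luminescence.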
IMPase cell inh: cell-permeable inhibitors of inositol monophosphatase (IMPase); CHO-M1 cells, IP1 accumulation, HTRF TR-FRET ratio; inhibition (IP1 accumulation), % at 46.1 µM; 120,000 tested, under 10 active; AID 901; active = well fitted curve in the direction sought with a large enough effect in the signal ratio, not every such curve was filed as active; inconclusive = small, poorly fitted or top-dose-only effect, or a change in a side signal; inactive = no such curve, though single readings can be large or run the other way; the % refers to the signal ratio;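 also: cells stimulated with carbachol in lithium chloride buffer; plate controls were DMSO basal wells for no effect and reference inhibitor wells for full effect; higher means more IMPase inhibition seen as more IP1 and lower FRET ratio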
Target sequence (P97697 whole entry, looked up): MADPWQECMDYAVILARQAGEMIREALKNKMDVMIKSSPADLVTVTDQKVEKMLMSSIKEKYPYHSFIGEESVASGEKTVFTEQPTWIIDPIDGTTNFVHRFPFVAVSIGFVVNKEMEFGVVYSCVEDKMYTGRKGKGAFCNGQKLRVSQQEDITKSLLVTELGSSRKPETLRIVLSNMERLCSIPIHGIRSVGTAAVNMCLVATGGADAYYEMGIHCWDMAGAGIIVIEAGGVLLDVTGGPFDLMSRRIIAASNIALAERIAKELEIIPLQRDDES
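In this qHTS, compounds (final up to 46 uM) act on CHO-M1 cells that are then activated through the M1 receptor with carbachol, in pH 7.4 buffer containing 50 mM LiCl, for 30 min. IP1 accumulation is quantified by the IP-One immunoassay.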
IMPase Li inh: cell-permeable IMPase inhibitors with lithium potentiation. 210,000 compounds, 0.35% hits. Potency, µM (top dose mostly 59.4 µM), without a hit: at the highest dose activity, negative = IMPase inhibition, most hits filed as inhibitors. CHO-M1 cells, IP1 TR-FRET (IP-One), carbachol + lithium. AID 1457;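 also: IP1 builds up when IMPase is blocked and the TR-FRET signal falls; potency is read from the fitted curve at half-maximal effect; plate controls were basal vehicle for no effect and high inhibitor control for full effect; nearly all actives have a fitted effect of over 50% in size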
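IP1 accumulation measured by competitive TR-FRET in lysed CHO-M1 cells after 30 min compound exposure at 37C, with a small lithium addition to potentiate weak responses. Hill-equation AC50 from ratio and donor-channel data.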
PNC inhibitor: perinucleolar compartment assembly inhibition; PC3M PTB-GFP, PNC prevalence imaging, 16 h; stronger effect = lower value; activity change (PNC), negative = inhibition, % at 10 µM; 140,000 compounds, 3.1% hits;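 active = readout at or below -70, meaning at least 70% loss of cells showing the perinucleolar compartment, a nuclear body marking cancer cells; inconclusive = readout between -30 and a set limit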;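 also: plate controls were DMSO wells for no effect and camptothecin positive control wells for full effect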
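Compounds are pinned in duplicate onto adhered PC3M cells stably expressing GFP-tagged PTB and incubated 16 h at 37 C. Cells are then fixed, nuclei stained with Hoechst, and PNC-positive cells counted.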
* marks the source's active call; other numbers are inactive results; ? = inconclusive; nt = no result shown; [ ] = remark or other dose. Unless noted, calls follow the shape of the dose curve; as a rule, active = well fitted curve in the direction sought with a large enough effect; inconclusive = small, poorly fitted or top-dose-only effect, or another doubt; inactive = no such curve, though single readings can be large; an effect the other way counts as inactive or inconclusive.

SMILES | NPSR antag | HTT aggregate | HTT cytoprotect | IMPase cell inh | IMPase Li inh | PNC inhibitor
COc1cccc(C=Nc2ccccc2C(=O)Nc2ccccc2)c1O | 0% | -4% | nt | nt | 6% | -110*
O=S(=O)(Nc1cc(Sc2ncn[nH]2)c(O)c2ccccc12)c1ccccc1 | -10% | 4.5µM* | -209% | nt | -4% | nt
O=C(CN1CCN(c2ccccn2)CC1)N1c2ccccc2Sc2ccc(C(F)(F)F)cc21 | ? | -5%[9.22 µM] | -34% | 24 | 24%[38.3 µM] | -114*
COc1ccc(/C=N/Nc2cc(C)nc(-n3nc(C)cc3C)n2)c(OC)c1 | -57% | ? | 12%[10 µM] | nt | 8% | -1
O=C1NC2c3ccccc3C(=O)N2c2c1cnn2-c1ccccc1 (stereo not drawn) | -2%[46.1 µM] | -1% | -4%[10 µM] | -13 | 9% | -100*
O=C1CC2(CCCC2)CC(=O)N1c1ccccc1 | 16% | -10% | 11% | nt | -6% | nt
O=C(CN1CCCCCC1)N/N=C/c1cccc(Cl)c1Cl | 16% | -24% | nt | nt | 0% | 12
FC(F)Oc1ccc(NC(=S)NNc2ccnc3cc(Cl)ccc23)cc1 | -2% | 17% | 25%[10 µM] | nt | 4% | nt
O=C(COc1ccc(/C=N/NC(=O)c2cc3ccccc3o2)cc1Cl)Nc1ccccc1 | 4µM* | -9% | -11%[10 µM] | -4 | 2% | -119*
COc1cc(SC)ccc1C(=O)Nc1ccc(C)cc1 | 31% | 12%[9.22 µM] | -2%[10 µM] | nt | 13% | nt
O=c1cnc2cnc(N3CCNCC3)nc2n1C1CC1 | nt | nt | 28% | nt | -2% | nt
Cc1cccc(N2CCN(C(=O)N3CCOCC3)CC2)c1C | -2% | -13%[9.22 µM] | -9%[10 µM] | nt | 7% | nt
CC(C)(O)CC[C@@H](O)[C@](C)(O)[C@H]1CC[C@@]2(O)C3=CC(=O)[C@@H]4C[C@@H](O)[C@@H](O)C[C@]4(C)C3CC[C@]12C (stereo partly drawn) | -20% | -8%[9.22 µM] | 15%[10 µM] | nt | 0% | nt
c1ccc(Nc2ncnc3sc4c(c23)CCC4)cc1 | -19%[46.1 µM] | -16% | -29% | 1 | 10%[38.3 µM] | 12
Nc1sc2c([n+]1CCCS(=O)(=O)[O-])CCCC2 | 8% | 13% | -21%[10 µM] | nt | 2% | nt
Cc1ccc(S(=O)(=O)N2CCCC(C(=O)NCc3ccccn3)C2)cc1 (stereo not drawn) | -15%[46.1 µM] | -3% | 8%[10 µM] | -3 | 20% | ?
Cc1nc(NC(C)(C)CO)c([N+](=O)[O-])cc1[N+](=O)[O-] | 13% | -20% | nt | nt | 1% | -119*
CC(=O)NCCc1ccc(S(=O)(=O)Nc2cccnc2)cc1 | -4%[46.1 µM] | -17% | 1%[10 µM] | 7 | 0% | -82*
Cc1ccc(SCC(=O)NC(=O)Nc2ccc3c(c2)OCCO3)cc1C | -1% | -11% | nt | nt | 0% | 47
O=C(Oc1c(CN2CCOCC2)cc(Cl)c2cccnc12)c1ccc(F)cc1 | 5µM* | 1µM* | -98%[10 µM] | 12 | 52%[38.3 µM] | ?
Cc1ccc(NC(=S)N/N=C/c2c(Cl)cccc2Cl)c(C)c1 | -37% | ? | -16%[1.9 µM] | 13 | 7% | -98*
N#Cc1c(SCC(N)=O)nsc1SCc1ccc(Cl)cc1 | -21%[46.1 µM] | -6% | -17% | 11 | 22%[38.3 µM] | -83*
CCOc1cc(-c2c(C#N)c(N)nc3c2CCCC3)ccc1O | -14%[46.1 µM] | -15%[9.22 µM] | 12%[10 µM] | 2 | 2%[38.3 µM] | -114*
C=CCNC(=O)/C(C#N)=C\c1cc(Cl)c(OCC)c(OC)c1 | -8% | -2% | -18%[10 µM] | -10 | 4% | -12
COc1cccc([C@@H]2Oc3ccc(OC)cc3/C(=N/OC[C@@H](C)[C@H](OCc3ccccc3)C(C)C)[C@@H]2O)c1 | nt | nt | -57%[10 µM] | nt | nt | nt
SMILES | NPSR antag | HTT aggregate | HTT cytoprotect | IMPase cell inh | IMPase Li inh | PNC inhibitor
CN(C)c1ncc2nc(-c3cccs3)c(=O)n(C)c2n1 | nt | nt | -4% | nt | -1% | nt
O=[N+]([O-])c1c(NCCCO)cc(Sc2nc3ccccc3s2)c2nonc12 | ? | 6.3µM* | -132% | 3 | 26%[38.3 µM] | 47
COc1cc(C(=O)O[C@@H]2CC(C)=CC[C@@]3(C)CC[C@](O)(C(C)C)[C@H]23)ccc1O | nt | nt | 19% | nt | nt | nt
CCCCCc1ccc(OCCCC[n+]2ccccc2)c(CCCCC)c1 | -50% | 11µM* | -91% | nt | 8% | nt
Cc1cc(N/N=C/c2cccc(Cl)c2)nc(NCc2ccccc2)n1 | ? | ? | -6%[10 µM] | nt | 16% | 17
O=C(c1c[nH]c2ccccc12)C(F)(F)F | 13% | -12%[9.22 µM] | 9%[10 µM] | nt | nt | nt
CCOC(=O)C1CCN(c2c(N3CCN(c4ccccc4OC)CC3)c(=O)c2=O)CC1 | -8% | 17% | 21%[10 µM] | -3 | 6% | -82*
CCOc1cc(/C=N/NC(=O)CN2CCOCC2)ccc1OCc1ccccc1 | -1% | 0% | -18%[10 µM] | nt | 2% | 0
Cc1ccc(NC(=S)NNc2ncc(C(F)(F)F)cc2Cl)cc1 | -9%[46.1 µM] | -20% | 12%[10 µM] | -9 | -5% | ?
Cc1ccc(-c2ccc(/C=C3\SC(N4CCOCC4)=NC3=O)o2)cc1 | -31% | 0% | 2.8µM* | nt | 6% | nt
Cc1ccccc1NC(=O)C(=O)N/N=C/c1cccc(Br)c1 | -6% | 6% | nt | nt | -7% | -114*
COc1ccc2cc3c(N)nn(C(=O)Cc4c[nH]c5ccccc45)c3nc2c1 | -42% | 3.2µM* | 3%[10 µM] | nt | nt | nt
CCCC(=O)Nn1cnc2c(c1=O)C1(CCCCC1)Cc1ccccc1-2 | -17%[46.1 µM] | -13% | -1% | 11 | 8%[38.3 µM] | 19
O=C(O)c1ccc(-c2ccccc2C(F)(F)F)s1 | nt | nt | 1%[96.6 µM] | nt | 2% | nt
